What all share (assay): DAPPL (digital affinity profiling via proximity ligation, sequencing); 10 mM Tris-HCl pH 7.5, 50 mM NaCl, 1 mM DTT, 4% glycerol, room temperature, 30 min; GST-TFs on glutathione beads, 16-mer random dsDNA library, 0.1% formaldehyde crosslink after washing; high values mean tight binding
What all share (conditions): protein: recombinant; tags: N-terminal GST; dsDNA, one strand shown

Assay [1] concerns the target T1, ERF (Homo sapiens, UniProt P50548 1-548).
T1 sequence: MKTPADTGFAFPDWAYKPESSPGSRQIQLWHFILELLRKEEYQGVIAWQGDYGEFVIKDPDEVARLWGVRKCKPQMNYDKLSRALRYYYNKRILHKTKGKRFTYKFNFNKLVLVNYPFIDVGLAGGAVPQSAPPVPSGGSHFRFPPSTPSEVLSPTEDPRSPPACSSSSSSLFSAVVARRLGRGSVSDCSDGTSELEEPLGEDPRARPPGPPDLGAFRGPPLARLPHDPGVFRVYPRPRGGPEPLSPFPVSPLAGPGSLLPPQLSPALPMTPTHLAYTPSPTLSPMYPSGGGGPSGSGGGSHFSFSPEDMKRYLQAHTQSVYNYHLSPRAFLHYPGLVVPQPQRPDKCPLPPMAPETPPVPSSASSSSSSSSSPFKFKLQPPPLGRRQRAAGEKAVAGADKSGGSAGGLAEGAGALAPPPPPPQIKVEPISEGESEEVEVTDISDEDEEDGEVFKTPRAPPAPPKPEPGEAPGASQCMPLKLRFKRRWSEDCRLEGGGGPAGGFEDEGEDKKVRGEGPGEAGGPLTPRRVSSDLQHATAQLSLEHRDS
Summed up:
(§1)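 Human transcription factors fused to GST were expressed in yeast, captured on glutathione beads, given DNA barcodes and pooled with a GST-only negative control. Pools were incubated with 200 nmole of a 16-mer random double-stranded DNA library in Tris/NaCl/DTT/glycerol buffer at room temperature for 30 min. They were then washed, crosslinked with 0.1% formaldehyde, proximity-ligated (BsaI/T4 ligase, 1 h, 37 °C), PCR-amplified and sequenced on an Illumina NextSeq500. Binding signal is each 6-mer's read frequency for a factor divided by its frequency for the GST control.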

Assay [2] concerns the target T2, ETV3L (Homo sapiens, UniProt Q6ZN32 1-361).
T2 sequence: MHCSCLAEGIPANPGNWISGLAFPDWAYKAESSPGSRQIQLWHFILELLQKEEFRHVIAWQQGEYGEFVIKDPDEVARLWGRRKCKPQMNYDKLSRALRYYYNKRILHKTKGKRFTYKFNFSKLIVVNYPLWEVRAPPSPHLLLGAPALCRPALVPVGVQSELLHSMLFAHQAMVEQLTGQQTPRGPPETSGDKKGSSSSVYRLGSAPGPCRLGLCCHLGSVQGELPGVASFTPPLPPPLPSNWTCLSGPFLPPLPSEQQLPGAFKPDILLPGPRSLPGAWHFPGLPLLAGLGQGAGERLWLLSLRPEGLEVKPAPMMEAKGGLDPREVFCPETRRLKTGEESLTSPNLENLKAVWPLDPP
The procedure, abridged: as §1

Assay [3] addresses T3, ETS2 (Homo sapiens, UniProt P15036 1-469).
T3 sequence: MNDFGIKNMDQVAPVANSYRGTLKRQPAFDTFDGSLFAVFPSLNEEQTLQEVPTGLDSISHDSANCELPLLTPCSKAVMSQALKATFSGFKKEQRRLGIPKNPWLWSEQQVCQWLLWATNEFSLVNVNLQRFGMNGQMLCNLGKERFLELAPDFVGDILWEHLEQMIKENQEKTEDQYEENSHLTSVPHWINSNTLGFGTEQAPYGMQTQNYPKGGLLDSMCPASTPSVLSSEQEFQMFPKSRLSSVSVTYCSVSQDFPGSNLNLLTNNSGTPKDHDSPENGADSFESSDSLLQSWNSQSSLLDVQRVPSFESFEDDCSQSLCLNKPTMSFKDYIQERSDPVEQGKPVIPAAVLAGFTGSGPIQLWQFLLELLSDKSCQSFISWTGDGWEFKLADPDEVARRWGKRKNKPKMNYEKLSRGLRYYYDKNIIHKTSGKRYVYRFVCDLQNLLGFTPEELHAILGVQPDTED
Summed up:
as §1

Assay [4] has as its target T4, SPDEF (Homo sapiens, UniProt O95238 1-335).
T4 sequence: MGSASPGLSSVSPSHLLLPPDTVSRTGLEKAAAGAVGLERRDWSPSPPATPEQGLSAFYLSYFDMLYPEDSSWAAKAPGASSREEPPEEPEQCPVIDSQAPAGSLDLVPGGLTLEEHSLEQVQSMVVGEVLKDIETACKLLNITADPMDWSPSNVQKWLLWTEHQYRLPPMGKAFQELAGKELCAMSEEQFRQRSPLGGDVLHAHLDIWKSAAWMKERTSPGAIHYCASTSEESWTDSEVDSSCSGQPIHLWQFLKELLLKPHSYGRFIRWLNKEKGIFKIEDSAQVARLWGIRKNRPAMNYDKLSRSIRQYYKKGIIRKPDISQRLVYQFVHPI
The procedure, abridged:
as §1

Assay [5] deals with T5, ETV7 (Homo sapiens, UniProt Q9Y603 1-341).
T5 sequence: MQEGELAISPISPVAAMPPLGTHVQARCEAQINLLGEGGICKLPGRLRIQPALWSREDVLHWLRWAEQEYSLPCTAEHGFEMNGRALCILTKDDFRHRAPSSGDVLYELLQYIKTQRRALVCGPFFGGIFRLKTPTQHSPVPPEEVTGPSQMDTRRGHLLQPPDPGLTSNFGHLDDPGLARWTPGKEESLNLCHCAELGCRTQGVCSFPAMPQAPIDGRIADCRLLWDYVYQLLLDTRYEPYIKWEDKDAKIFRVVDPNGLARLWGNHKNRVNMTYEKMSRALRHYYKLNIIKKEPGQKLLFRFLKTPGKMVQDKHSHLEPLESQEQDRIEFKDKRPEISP
Summed up: as §1

Assay [6] addresses T6, ELF5 (Homo sapiens, UniProt Q9UKW6-2 1-255).
T6 sequence: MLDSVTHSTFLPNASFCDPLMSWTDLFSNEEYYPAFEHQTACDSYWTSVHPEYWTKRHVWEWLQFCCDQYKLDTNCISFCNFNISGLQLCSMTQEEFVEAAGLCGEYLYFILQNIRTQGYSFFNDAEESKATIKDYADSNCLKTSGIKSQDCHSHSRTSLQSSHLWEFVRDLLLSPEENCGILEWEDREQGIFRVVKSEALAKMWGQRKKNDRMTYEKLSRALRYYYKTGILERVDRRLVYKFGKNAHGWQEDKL
The procedure, abridged:
as §1

Assay [7] has as its target T7, ETV3 (Homo sapiens, UniProt P41162-2 1-143).
T7 sequence: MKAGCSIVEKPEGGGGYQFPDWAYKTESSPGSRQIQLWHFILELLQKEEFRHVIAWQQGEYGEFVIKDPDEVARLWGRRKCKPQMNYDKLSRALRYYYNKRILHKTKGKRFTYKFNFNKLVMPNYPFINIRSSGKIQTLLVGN
Summed up:
as §1

Assay [8] concerns the target ETV6 (Homo sapiens, UniProt P41212 1-452). Summed up: as §1

Consider 7 sequences from publication PMC7862700, “An all-to-all approach to the identification of sequence-specific readers for epigenetic DNA modifications on cytosine”.

ETV6, sequence (P41212 whole entry): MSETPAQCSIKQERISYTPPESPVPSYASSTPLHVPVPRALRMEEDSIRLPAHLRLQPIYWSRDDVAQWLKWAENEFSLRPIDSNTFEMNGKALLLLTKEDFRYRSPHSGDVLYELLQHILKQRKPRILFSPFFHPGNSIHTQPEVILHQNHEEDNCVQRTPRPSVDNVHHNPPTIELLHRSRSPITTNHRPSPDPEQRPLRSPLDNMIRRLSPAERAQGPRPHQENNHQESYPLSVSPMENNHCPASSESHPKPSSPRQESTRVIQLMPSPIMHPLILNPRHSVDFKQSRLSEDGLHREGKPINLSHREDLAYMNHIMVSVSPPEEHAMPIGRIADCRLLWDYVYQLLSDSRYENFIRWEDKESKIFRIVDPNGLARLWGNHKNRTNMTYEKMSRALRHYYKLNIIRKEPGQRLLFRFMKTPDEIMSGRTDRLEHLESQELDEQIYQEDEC

For ACCCGG, the binding signal in assay [1] was 1.48 fold enrichment (6-mer frequency, TF over GST control); in assay [2], 1.69 fold enrichment (6-mer frequency, TF over GST control); in assay [3], 1.79 fold enrichment (6-mer frequency, TF over GST control); in assay [4] it was 2.23 fold enrichment (6-mer frequency, TF over GST control); in assay [5], 1.55 fold enrichment (6-mer frequency, TF over GST control); in assay [6], 1.91 fold enrichment (6-mer frequency, TF over GST control). Further, the binding signal in assay [7] was 1.82 fold enrichment (6-mer frequency, TF over GST control); in assay [8], 1.7 fold enrichment (6-mer frequency, TF over GST control).

Regarding TAGATC, the binding signal in assay [1] is 1.18 fold enrichment (6-mer frequency, TF over GST control); in assay [2], 1.13 fold enrichment (6-mer frequency, TF over GST control); in assay [3], 1.13 fold enrichment (6-mer frequency, TF over GST control); in assay [4], 1.43 fold enrichment (6-mer frequency, TF over GST control); in assay [5], 1.06 fold enrichment (6-mer frequency, TF over GST control); in assay [6] it was 1.02 fold enrichment (6-mer frequency, TF over GST control). For the same sequence, the binding signal in assay [7] is 1.09 fold enrichment (6-mer frequency, TF over GST control); in assay [8], 1.02 fold enrichment (6-mer frequency, TF over GST control).

For the sequence ACTCCT, the binding signal was 1.45 fold enrichment (6-mer frequency, TF over GST control) in assay [1]; 1.54 fold enrichment (6-mer frequency, TF over GST control) in assay [2]; 1.52 fold enrichment (6-mer frequency, TF over GST control) in assay [3]; 1.42 fold enrichment (6-mer frequency, TF over GST control) in assay [4]; 1.52 fold enrichment (6-mer frequency, TF over GST control) in assay [5]; 1.42 fold enrichment (6-mer frequency, TF over GST control) in assay [6]. Besides, the binding signal was 1.43 fold enrichment (6-mer frequency, TF over GST control) in assay [7] and 1.42 fold enrichment (6-mer frequency, TF over GST control) in assay [8].

Turning to TGTACG, the binding signal in assay [1] was 1.14 fold enrichment (6-mer frequency, TF over GST control); in assay [2], 1.2 fold enrichment (6-mer frequency, TF over GST control); in assay [3], 1.17 fold enrichment (6-mer frequency, TF over GST control); in assay [4], 1.29 fold enrichment (6-mer frequency, TF over GST control); in assay [5] it was 1.09 fold enrichment (6-mer frequency, TF over GST control); in assay [6] it was 1.14 fold enrichment (6-mer frequency, TF over GST control). Besides, the binding signal in assay [7] is 1.1 fold enrichment (6-mer frequency, TF over GST control); in assay [8], 1.18 fold enrichment (6-mer frequency, TF over GST control).

As to CAACGA, the binding signal in assay [1] was 1.05 fold enrichment (6-mer frequency, TF over GST control); in assay [2], 1.08 fold enrichment (6-mer frequency, TF over GST control); in assay [3] it was 1.11 fold enrichment (6-mer frequency, TF over GST control); in assay [4], 1.01 fold enrichment (6-mer frequency, TF over GST control); in assay [5] it was 1.05 fold enrichment (6-mer frequency, TF over GST control); in assay [6], 1.01 fold enrichment (6-mer frequency, TF over GST control). For the same sequence, the binding signal in assay [7] is 1.07 fold enrichment (6-mer frequency, TF over GST control); in assay [8], 1.04 fold enrichment (6-mer frequency, TF over GST control).

Consider TGTCCG, for which the binding signal in assay [1] is 1.31 fold enrichment (6-mer frequency, TF over GST control); in assay [2] it was 1.4 fold enrichment (6-mer frequency, TF over GST control); in assay [3], 1.52 fold enrichment (6-mer frequency, TF over GST control); in assay [4], 1.8 fold enrichment (6-mer frequency, TF over GST control); in assay [5], 1.51 fold enrichment (6-mer frequency, TF over GST control); in assay [6], 1.62 fold enrichment (6-mer frequency, TF over GST control). The binding signal in assay [7] is 1.6 fold enrichment (6-mer frequency, TF over GST control); in assay [8], 1.55 fold enrichment (6-mer frequency, TF over GST control).

Take TGCACA: the binding signal is 1.22 fold enrichment (6-mer frequency, TF over GST control) in assay [1]; 1.13 fold enrichment (6-mer frequency, TF over GST control) in assay [2]; 1.06 fold enrichment (6-mer frequency, TF over GST control) in assay [3]; 1.21 fold enrichment (6-mer frequency, TF over GST control) in assay [4]; 1.02 fold enrichment (6-mer frequency, TF over GST control) in assay [5]; 1.07 fold enrichment (6-mer frequency, TF over GST control) in assay [6]. For the same sequence, the binding signal in assay [7] is 1.18 fold enrichment (6-mer frequency, TF over GST control); in assay [8], 1.06 fold enrichment (6-mer frequency, TF over GST control).
